Assay [1] in a line: small molecules captured by biotinylated probe aFSTL3 – biochemical, small-molecule microarray, fluorescence 635/667, stem cell growth factor project, primary screen (AID 1064).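 Further: measures binding of the biotinylated anti-FSTL3 antibody to printed compounds.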 Particulars: higher = more signal.
The nature of assay [2]: binders from COS7 lysate, DM2A8 probe, primary screen, torsin A project, cell lysate, small-molecule microarray, fluorescence 635/667 (AID 1065). Particulars: higher = more signal, COS7 lysate expressing mutant human TOR1A.
Assay [3] can be described thus: small molecules captured by biotinylated probe aFGF2 – biochemical, small-molecule microarray, fluorescence 635/667, stem cell growth factor project, primary screen (AID 1067).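 Further: measures binding of biotinylated aFGF2 protein to printed compounds on slides; z-score merges feature fluorescence and signal-to-noise across triplicate slides.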 Conditions: higher = more signal.
Assay [4] can be described thus: small molecules captured by biotinylated probe aFGF10 – biochemical, small-molecule microarray, fluorescence 635/667, stem cell growth factor project, primary screen (AID 1071).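 Further: score merges 667 nm spot intensity and signal to noise from triplicate slides.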 Conditions: higher = more signal.
For assay [5], the target named is Neurogenic locus notch homolog protein 2 (Homo sapiens) (UniProt Q04721). Put plainly: small molecules binding Notch2 protein – biochemical, small-molecule microarray, 635 nm fluorescence, stem cell growth factors, primary screen (AID 1073). Particulars: higher = more signal.
Neurogenic locus notch homolog protein 2 (Homo sapiens), sequence (Q04721 whole entry, looked up, canonical isoform): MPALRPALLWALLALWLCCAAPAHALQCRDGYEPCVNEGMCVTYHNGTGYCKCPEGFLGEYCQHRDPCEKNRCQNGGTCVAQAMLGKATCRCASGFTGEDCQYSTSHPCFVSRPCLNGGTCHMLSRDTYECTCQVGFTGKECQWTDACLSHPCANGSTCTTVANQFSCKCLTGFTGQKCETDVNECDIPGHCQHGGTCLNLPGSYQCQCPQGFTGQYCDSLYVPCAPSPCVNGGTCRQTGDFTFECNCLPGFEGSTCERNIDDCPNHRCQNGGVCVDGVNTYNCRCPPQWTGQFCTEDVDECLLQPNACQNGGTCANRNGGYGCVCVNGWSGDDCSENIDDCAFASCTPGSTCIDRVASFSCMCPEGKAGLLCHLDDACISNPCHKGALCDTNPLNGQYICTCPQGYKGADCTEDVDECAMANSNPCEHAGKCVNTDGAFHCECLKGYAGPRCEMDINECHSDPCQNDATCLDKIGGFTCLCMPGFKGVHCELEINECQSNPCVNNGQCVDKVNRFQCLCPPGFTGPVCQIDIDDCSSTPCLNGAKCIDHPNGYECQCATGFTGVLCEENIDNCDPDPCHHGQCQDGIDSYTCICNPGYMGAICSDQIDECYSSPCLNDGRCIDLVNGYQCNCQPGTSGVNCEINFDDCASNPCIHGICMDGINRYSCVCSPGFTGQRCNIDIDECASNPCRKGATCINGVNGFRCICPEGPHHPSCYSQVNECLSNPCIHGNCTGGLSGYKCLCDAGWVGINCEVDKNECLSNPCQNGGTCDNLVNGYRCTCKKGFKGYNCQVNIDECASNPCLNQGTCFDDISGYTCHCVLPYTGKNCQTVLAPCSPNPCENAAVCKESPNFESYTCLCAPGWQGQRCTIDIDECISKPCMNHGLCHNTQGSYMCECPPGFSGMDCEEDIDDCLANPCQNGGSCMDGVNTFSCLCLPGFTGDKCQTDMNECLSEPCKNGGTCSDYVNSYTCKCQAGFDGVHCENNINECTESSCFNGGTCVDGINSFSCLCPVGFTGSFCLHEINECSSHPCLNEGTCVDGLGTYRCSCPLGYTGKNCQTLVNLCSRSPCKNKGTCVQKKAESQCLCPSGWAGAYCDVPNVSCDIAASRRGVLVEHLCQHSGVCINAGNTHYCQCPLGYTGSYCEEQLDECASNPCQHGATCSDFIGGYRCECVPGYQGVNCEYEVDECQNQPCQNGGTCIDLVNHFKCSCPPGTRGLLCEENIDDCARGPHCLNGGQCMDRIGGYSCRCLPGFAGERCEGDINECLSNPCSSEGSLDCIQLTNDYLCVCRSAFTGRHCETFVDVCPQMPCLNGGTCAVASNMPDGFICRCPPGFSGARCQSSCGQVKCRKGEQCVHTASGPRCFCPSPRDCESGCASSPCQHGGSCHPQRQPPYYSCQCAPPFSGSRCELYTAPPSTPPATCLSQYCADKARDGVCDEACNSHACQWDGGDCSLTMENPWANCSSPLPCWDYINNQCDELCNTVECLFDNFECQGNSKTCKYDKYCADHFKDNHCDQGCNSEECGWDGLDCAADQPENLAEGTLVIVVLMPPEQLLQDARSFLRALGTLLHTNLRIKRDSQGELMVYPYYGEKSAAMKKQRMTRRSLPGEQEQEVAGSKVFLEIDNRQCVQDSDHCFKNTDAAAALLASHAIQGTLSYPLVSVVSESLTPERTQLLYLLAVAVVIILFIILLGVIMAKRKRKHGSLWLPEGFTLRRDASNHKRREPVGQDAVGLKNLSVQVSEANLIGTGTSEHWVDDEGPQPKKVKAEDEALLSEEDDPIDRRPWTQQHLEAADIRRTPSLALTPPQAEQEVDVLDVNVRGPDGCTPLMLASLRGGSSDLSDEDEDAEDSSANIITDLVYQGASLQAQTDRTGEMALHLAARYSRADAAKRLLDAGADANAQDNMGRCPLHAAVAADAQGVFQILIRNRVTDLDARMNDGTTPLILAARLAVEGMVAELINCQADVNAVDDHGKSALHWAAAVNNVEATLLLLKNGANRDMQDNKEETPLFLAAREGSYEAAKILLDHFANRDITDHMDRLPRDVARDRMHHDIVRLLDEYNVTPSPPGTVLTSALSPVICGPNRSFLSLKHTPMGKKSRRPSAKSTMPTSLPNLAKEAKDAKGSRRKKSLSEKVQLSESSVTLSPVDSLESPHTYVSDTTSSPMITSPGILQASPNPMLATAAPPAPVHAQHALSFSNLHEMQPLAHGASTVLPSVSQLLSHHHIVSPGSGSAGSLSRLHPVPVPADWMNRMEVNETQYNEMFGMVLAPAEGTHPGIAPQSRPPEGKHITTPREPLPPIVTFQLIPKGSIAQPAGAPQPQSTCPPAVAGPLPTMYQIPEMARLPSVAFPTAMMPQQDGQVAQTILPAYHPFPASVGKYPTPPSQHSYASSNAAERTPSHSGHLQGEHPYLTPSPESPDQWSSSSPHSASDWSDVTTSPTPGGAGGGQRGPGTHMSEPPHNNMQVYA
The target of assay [6] is Pro-neuregulin-1, membrane-bound isoform (Homo sapiens) (UniProt Q02297). Put plainly: small molecules binding neuregulin-1 protein – biochemical, small-molecule microarray, fluorescence 635/667, psychiatric disease protein project, primary screen (AID 1075).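 Further: score combines 667 nm spot fluorescence with signal to noise.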 Conditions: NRG1 binding, 635 nm fluorescence, higher = more signal.
The test system of assay [7] is Neuregulin-1 EGF-like domain. Briefly: small molecules binding NRG1 EGF domain – biochemical, small-molecule microarray, 635 nm fluorescence, primary screen (AID 1081).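 Further: binding of the protein to compounds printed on small-molecule microarray slides.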 Conditions: higher = more signal.
The nature of assay [8]: FRG1 expression reporter modulators in myotubes – cell-based, C2C12 myotubes, firefly/Renilla luciferase, luminescence, FRG1 inhibition for FSHD, primary screen (AID 1084). Particulars: FRG1 promoter luciferase, higher = more signal, called active from +8 up or from −8 down.
Assay [9] is described as follows: small molecules captured by biotinylated probe aFST – biochemical, small-molecule microarray, fluorescence 635/667, stem cell growth factor project, primary screen (AID 1086).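 Further: score merges 667 nm fluorescence with signal-to-noise of each printed compound spot.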 Particulars: higher = more signal.
A short description of assay [10]: binders of probe aHhip on microarray, primary screen, stem cell growth factor project, biochemical, small-molecule microarray, fluorescence 635/667 (AID 1087).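 Further: score merges spot fluorescence at 667nm with spot signal to noise ratio.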 Particulars: higher = more signal.
Assay [11] concerns PRMT1 (protein arginine N-methyltransferase 1). Briefly: small molecules binding arginine methyltransferase PRMT1 – biochemical, small-molecule microarray, 635 nm fluorescence, primary screen (AID 1088).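 Further: binding of Prmt1 protein to compounds spotted on small-molecule microarray slides.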 Conditions: higher = more signal.
Assay [12] in a line: growth effects on S. cerevisiae YJM789 – YJM789 clinical isolate, OD600, 24 h, basal, primary screen (AID 1089).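 Further: growth of clinical yeast isolate S. cerevisiae YJM 789 seeded 1000 cells per well; test concentration not given here.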 Conditions: higher = more signal, called active from +8 up or from −8 down.
Assay [13] can be described thus: S. pombe growth modifiers, basal conditions – strain 972, OD600, 24 h, no modulator, primary screen (AID 1090).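 Further: basal condition with compound alone and no growth modifier present; test concentration not given here.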 Particulars: S. pombe 972 growth, higher = more signal, called active from +8 up or from −8 down.
The nature of assay [14]: budding yeast growth modifiers under rapamycin – strain BY4716, OD600, 96 h, primary screen (AID 1091). Further: test concentration not given here. Particulars: S. cerevisiae BY4716 + rapamycin, higher = more signal, called active from +8 up or from −8 down.
In assay [15] the target is Torsin-1A-interacting protein 2 (Homo sapiens) (UniProt Q8NFQ8). Put plainly: small molecules binding lysate-expressed LULL1 – cell lysate, human LULL1 lysate, 635/667 nm fluorescence, primary screen (AID 1092).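 Further: probe is lysate of COS7 cells overexpressing human LULL1; score merges per-feature 667 nm fluorescence with signal-to-noise.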 Particulars: small-molecule microarray, hLULL1 lysate binding, 635 nm fluorescence; higher = more signal.
The nature of assay [16]: optical density change of DRC41 E. coli – strain DRC41, OD650, 24 h, E. coli filamentation project, primary screen (AID 1093).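 Further: MC1000 strain lacking acrAB efflux and sulA so SOS filamentation is blocked; test concentration not given here.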 Conditions: E. coli DRC41 growth, higher = more signal, called active from +8 up or from −8 down.
Assay [17] is described as follows: probe aLefty2 binding to arrayed compounds – biochemical, biotinylated probe, 635/667 nm fluorescence, primary screen (AID 1094).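 Further: score merges spot fluorescence near 667 nm with spot signal-to-noise ratio.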 Particulars: small-molecule microarray, higher = more signal.
Assay [18] concerns Noggin (protein binding on small-molecule microarray). Briefly: small molecules binding Noggin protein – biochemical, 635/667 nm fluorescence, primary screen (AID 1095).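 Further: score merges 667 nm feature fluorescence with signal to noise over triplicate slides.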 Particulars: 635 nm fluorescence, higher = more signal.
For assay [19], the target named is Neurogenic locus notch homolog protein 3 (Homo sapiens) (UniProt Q9UM47). Put plainly: small molecules binding NOTCH3 protein – biochemical, 635/667 nm fluorescence, primary screen (AID 1096). Particulars: small-molecule microarray, 635 nm fluorescence, higher = more signal.
Neurogenic locus notch homolog protein 3 (Homo sapiens), sequence (Q9UM47 whole entry, looked up): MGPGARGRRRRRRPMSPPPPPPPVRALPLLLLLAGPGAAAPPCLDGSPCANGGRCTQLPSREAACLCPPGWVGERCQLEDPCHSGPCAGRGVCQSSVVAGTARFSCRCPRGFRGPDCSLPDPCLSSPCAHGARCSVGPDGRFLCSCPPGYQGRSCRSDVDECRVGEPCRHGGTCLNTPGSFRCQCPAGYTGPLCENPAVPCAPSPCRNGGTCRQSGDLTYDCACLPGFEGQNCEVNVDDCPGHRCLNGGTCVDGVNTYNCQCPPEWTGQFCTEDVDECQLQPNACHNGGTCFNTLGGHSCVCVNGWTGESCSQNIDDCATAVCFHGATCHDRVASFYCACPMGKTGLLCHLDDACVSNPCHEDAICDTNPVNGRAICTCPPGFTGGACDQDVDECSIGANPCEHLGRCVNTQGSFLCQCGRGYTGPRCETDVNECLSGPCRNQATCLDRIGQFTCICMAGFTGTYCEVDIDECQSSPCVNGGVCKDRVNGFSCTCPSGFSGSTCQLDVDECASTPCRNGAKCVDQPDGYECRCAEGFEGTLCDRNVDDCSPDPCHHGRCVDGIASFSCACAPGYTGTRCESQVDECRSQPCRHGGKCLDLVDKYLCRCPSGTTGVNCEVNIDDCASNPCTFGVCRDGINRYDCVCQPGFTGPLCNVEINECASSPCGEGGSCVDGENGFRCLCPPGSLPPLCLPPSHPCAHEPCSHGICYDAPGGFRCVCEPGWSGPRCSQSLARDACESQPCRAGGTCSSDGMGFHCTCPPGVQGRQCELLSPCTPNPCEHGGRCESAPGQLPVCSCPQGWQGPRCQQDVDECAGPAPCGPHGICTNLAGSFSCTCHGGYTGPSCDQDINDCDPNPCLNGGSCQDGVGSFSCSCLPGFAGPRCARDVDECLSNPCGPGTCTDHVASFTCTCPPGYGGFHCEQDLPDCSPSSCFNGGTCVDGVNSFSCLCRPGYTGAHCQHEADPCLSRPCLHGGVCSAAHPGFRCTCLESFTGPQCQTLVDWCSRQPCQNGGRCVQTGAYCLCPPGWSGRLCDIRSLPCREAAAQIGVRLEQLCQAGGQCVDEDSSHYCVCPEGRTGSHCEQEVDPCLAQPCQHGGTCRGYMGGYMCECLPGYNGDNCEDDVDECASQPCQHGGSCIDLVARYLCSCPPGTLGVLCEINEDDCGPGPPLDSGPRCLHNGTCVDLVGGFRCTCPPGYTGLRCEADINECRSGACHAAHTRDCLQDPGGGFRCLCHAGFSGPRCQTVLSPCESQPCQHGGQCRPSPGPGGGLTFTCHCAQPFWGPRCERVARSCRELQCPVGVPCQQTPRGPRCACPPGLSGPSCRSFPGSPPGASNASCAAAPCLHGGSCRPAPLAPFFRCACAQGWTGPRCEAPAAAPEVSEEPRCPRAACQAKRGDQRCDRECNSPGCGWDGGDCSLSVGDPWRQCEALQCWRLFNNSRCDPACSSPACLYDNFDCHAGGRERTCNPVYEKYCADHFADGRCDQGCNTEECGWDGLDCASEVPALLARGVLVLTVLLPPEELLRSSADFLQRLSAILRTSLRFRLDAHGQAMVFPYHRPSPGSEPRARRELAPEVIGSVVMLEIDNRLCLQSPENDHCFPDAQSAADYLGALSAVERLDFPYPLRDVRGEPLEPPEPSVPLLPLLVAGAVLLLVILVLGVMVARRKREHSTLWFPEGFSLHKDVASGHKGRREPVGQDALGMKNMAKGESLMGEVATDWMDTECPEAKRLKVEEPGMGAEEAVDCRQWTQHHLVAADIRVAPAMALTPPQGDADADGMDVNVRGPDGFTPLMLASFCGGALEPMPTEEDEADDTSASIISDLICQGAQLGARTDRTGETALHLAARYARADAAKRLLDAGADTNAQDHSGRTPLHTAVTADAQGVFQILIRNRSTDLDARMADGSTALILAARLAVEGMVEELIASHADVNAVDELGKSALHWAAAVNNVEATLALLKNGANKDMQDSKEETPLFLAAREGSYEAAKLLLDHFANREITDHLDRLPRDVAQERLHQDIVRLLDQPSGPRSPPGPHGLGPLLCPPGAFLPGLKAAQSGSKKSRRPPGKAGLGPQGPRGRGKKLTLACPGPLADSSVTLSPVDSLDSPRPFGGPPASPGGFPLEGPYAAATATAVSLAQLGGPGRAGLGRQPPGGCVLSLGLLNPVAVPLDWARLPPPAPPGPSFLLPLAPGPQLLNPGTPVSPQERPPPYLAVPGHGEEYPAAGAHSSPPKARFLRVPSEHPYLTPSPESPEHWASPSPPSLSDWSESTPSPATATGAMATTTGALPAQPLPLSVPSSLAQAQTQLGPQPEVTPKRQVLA
Assay [20] can be described thus: probe aEGFR binding to arrayed compounds – biochemical, biotinylated probe, 635/667 nm fluorescence, primary screen (AID 1097).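 Further: probe is a biotinylated anti-EGFR antibody binding compounds printed on slides; score combines fluorescence near 667 nm and signal to noise of each spot.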 Particulars: small-molecule microarray, higher = more signal.

Activity calls are given as the source filed them.

With `CC(C)(C)N1C(=O)[C@H]2[C@H]3[C@H](O)[C@H](O)CC(=O)[C@H]3CC[C@H]2C1=O`, the composite z-score in [1] was -0.635; in assay [2], 1.21; in assay [3] it was -0.107; in assay [4], 0.295; in [5], 0.967; in assay [6], 0.354. Besides, the composite z-score in assay [7] is 0.725; in assay [9], 0.115; in [10], -0.134; in assay [11], 0.729; in assay [15], 0.46; in [17], -0.211. The figures for the composite z-score in assay [18], in assay [19] and in assay [20] were 0.344, 0.611 and -0.0333, respectively. The z-score was -0.0954 (inactive) in assay [8]; 0.445 (inactive) in assay [12]; -0.109 (inactive) in assay [13]; 0.85 (inactive) in assay [14]; -0.29 (inactive) in assay [16].

As for `C#CCCCON=C1C[C@@H](O)[C@@H](O)[C@@H]2[C@@H]3C(=O)N(CC)C(=O)[C@@H]3CC[C@@H]12`, the composite z-score was -0.572 in assay [1]; 0.278 in assay [2]; -0.143 in assay [3]; 0.722 in assay [4]; 0.656 in assay [5]; 0.614 in [6]. Moreover, the composite z-score in assay [7] is 0.636; in assay [9] it was 0.276; in assay [10], 0.235; in [11], 0.677; in assay [15], 0.187; in assay [17], -0.0478. Further, the composite z-score was 0.167 in [18], 0.426 in assay [19] and -0.0972 in assay [20]. The z-score was -0.0351 (inactive) in [8]; -0.0246 (inactive) in [12]; 0.267 (inactive) in assay [13]; 1.25 (inactive) in [14]; 0.439 (inactive) in assay [16].

Turning to `CCN1C(=O)[C@H]2[C@H]3[C@H](O)[C@H](O)CC(=NNC(=O)OCc4ccc(OC)cc4)[C@@H]3CC[C@H]2C1=O`, the composite z-score in [1] is 1.28; in [2], -0.0691; in assay [3] it was -0.0235; in assay [4] it was 0.0306; in [5] it was -0.213; in [6], -0.295. Further, the composite z-score in assay [7] is -0.46; in assay [9], 0.508; in assay [10] it was -0.374; in assay [11], -0.235; in assay [15] it was 0.0228; in [17] it was 0.241. Besides, the composite z-score in [18] is 0.51; in assay [19], -0.428; in assay [20], -0.113. Further, the z-score in [8] was 0.127 (inactive); in assay [12], -1.31 (inactive); in assay [13] it was -1.45 (inactive); in assay [14], -0.287 (inactive); in [16], 0.214 (inactive).

Turning to `COC(=O)[C@H](C)NC(=O)CCC1CC(OC(=O)NCc2ccc3c(c2)OCO3)CC2(CCCC(COC(=O)NCCc3ccccc3OC)O2)O1` (stereo not given in full), the composite z-score in assay [1] is -0.587; in assay [2] it was 0.172; in assay [3], -0.171; in assay [4], 0.16; in assay [5], 0.138; in assay [6], 0.597. Further, the composite z-score in assay [7] was 0.751; in assay [9], -0.17; in assay [10] it was 0.0274; in assay [11] it was 0.472; in [15] it was 1.89; in [17] it was -0.166. Further, the composite z-score in assay [18] was 0.181; in [19] it was 0.0607; in assay [20] it was -0.0798. The z-score in assay [8] is 1.06 (inactive); in [12], -1.21 (inactive); in [13], 0.124 (inactive); in assay [14], -0.167 (inactive); in assay [16], 0.872 (inactive).

With `CC(=O)OC[C@H]1O[C@H](C#Cc2ccccc2)C=C[C@@H]1OC(C)=O`, the composite z-score in [1] was -0.306; in assay [2], -0.0613; in assay [3], -0.0474; in assay [4], 0.346; in [5], 0.32; in assay [6], 0.232. Besides, the composite z-score in assay [7] was -0.11; in assay [9], 0.0157; in [10], 0.281; in assay [11] it was 0.48; in assay [15], 0.496; in assay [17], -0.0836. For the same molecule, the composite z-score is 0.653 in [18], 0.812 in assay [19] and -0.0953 in assay [20]. For the same molecule, the z-score in assay [8] was -0.284 (inactive); in assay [12], 0.444 (inactive); in [13] it was -2.17 (inactive); in [14], -0.747 (inactive); in assay [16] it was 0.875 (inactive).

For the origin of these results see PubChem BioAssay.
